{"source": "PubChem BioAssay (EPA / NIEHS)", "note": "Active and inactive are the calls of the source. Rule for the calls: active = hit-call score of the fitted dose curve at least 0.9, where 1 is the maximum; inactive = score below 0.9."}
{"test": "CEETOX_H295R_PROG: CeeTox H295R High-throughput Steroidogenesis Assay for Progesterone (PROG) (AID 2283442);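 for AC50: human H295R adrenal cells primed with 10 µM forskolin before dosing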", "details": "actives raise or lower the signal", "description": "CEETOX_H295R is a cell-based, multiplexed-readout assay that uses H295R, a human adrenal gland cell line, with measurements taken at 48 hours after chemical dosing in a 96-well plate.CEETOX_H295R_PROG is one of 23 assay component(s) measured or calculated from the CEETOX_H295R assay. It is designed to make measurements of hormone induction, a form of inducible reporter, as detected with absorbance signals by HPLC-MS-MS technology.Data from the assay component CEETOX_H295R_PROG was analyzed into 1 assay endpoint. This assay endpoint, CEETOX_H295R_PROG, was analyzed with bidirectional fitting relative to DMSO as the negative control and baseline of activity. Using a type of inducible reporter, gain or loss-of-signal activity using HPLC-MS-MS was used to understand synthesis of Progesterone in H295R cell line at 48hr of chemical exposure. To generalize the intended target to other relatable targets, this assay endpoint is annotated to the steroid hormone intended target family, where the subfamily is progestagens.\nCell culture and media preparation procedures were conducted in accordance with OECD Test No. 456 guidelines, with minor modifications. H295R cells (ATCC CRL-2128) were expanded for 5 passages and frozen in batches in liquid nitrogen. Prior to the steroidogenesis assay, H295R cells were thawed and passed at least 4 times. The maximum passage was 10. Cells were maintained in a 1:1 mixture of DMEM/F12 supplemented with 5ml/L ITS+ Premix (BD Bioscience) and 12.5 ml/L Nu-Serum (BD Bioscience). After seeding cells into 96-well plates at 50-60% confluency, cells were allowed to adhere overnight. Prior to chemical testing, culture medium was replaced with 175 uL medium containing 10 uM forskolin to stimulate steroidogenesis for 48 hours. Following prestimulation, forskolin medium was replaced with medium containing test chemical solubilized in DMSO (ensuring a final concentration of 0.1% DMSO). Test chemicals were incubated for 48 hours, then the medium was removed and split into 2 vials containing approximately 75uL each, and stored at -80 C prior to hormone analysis. For steroid quantification, media samples were shipped to OpAns, LLC (Durham, NC) on dry ice, and samples were thawed to room temperature prior to liquid-liquid extraction. Steroid hormones were extracted from media samples using methyl tertbutyl ether (MTBE). An extra derivatization with dansyl chloride was included for estrogen (estrone and estradiol) detection only. Steroid hormones were separated by HPLC, eluted using a reverse phase C18 gradient with electrospray positive ionization, followed by quantification by tandem mass spectrometry (MS/MS). Data were acquired on a MassHunter Workstation Acquisition version B03.01 (Agilent Technologies, Inc.) and processed using MassHunter Quantitative Analysis for QQQ. Accuracy was determined for each hormone analyte from 3 standards to determine upper and lower limits of quantification (ULOQ and LLOQ, respectively) using a 7-point standard curve. Precision and accuracy of the extraction and quantification methods were calculated as the percent relative standard deviation (%RSD) of the spiked standards and percent spiked standard recovered, respectively. The goal was to achieve 100% accuracy (i.e., recover all spiked-in standard at quantification with minimal loss during run time) and good precision (i.e., have %RSD <15% to ensure reproducibility). Test medium was removed following chemical exposure, and cell viability was evaluated in the same wells by MTT. MTT procedures were as follows: after removal of test medium, 500 uL of 0.5 mg/ml of 3-[4,5-dimethylthiazol-2-y]2,5-diphenyltetrazoliumbromide solution was added to the cells. Following a 4-hour incubation at 37 C and 5% CO2 to allow formazan-crystal formation, the MTT solution was removed and blue formazan salt crystals were solubilized using 500uL anhydrous isopropanol with shaking for 20 minutes. Absorbance was read at 570 and 650nm using a Packard Fusion microplate reader. […]"}
{"smiles": "OCCC(O)CO", "note": "(stereo not given)", "outcome": "inactive"}
{"smiles": "O=C1C=CC(=O)N1c1ccccc1", "outcome": "inactive"}
{"smiles": "O=c1[nH]cccc1O", "outcome": "inactive"}
{"smiles": "CCCCCCCCCCCCC[N+](C)(C)Cc1ccccc1", "AC50": "0.159 µM (active)"}
{"smiles": "CCCCC(CC)COC(=O)c1ccc(N(C)C)cc1", "note": "(stereo not given)", "AC50": "6.01 µM (active)"}
{"smiles": "CSc1ccc(O)cc1C", "outcome": "inactive"}
{"smiles": "CCn1c2ccccc2c2ccccc21", "outcome": "inactive"}
{"smiles": "N#Cc1ccccc1O", "outcome": "inactive"}
{"smiles": "Cc1cccc(C)n1", "outcome": "inactive"}
{"smiles": "Cc1cc(O)c(C(C)(C)C)cc1C(C)(C)C", "AC50": "2.64 µM (active)"}
{"smiles": "CCN(CC)c1ccc(N=Nc2ccccc2)cc1", "outcome": "inactive"}
{"smiles": "CCCCCCCCCc1ccc(OCCO)cc1", "outcome": "inactive"}
{"smiles": "CN1CN(C)CN(C)C1", "outcome": "inactive"}
{"smiles": "O=C(c1ccccc1)c1ccc(Cl)cc1", "outcome": "inactive"}
{"smiles": "Nc1cccnc1N", "outcome": "inactive"}
{"smiles": "CCOCOCC", "outcome": "inactive"}
{"smiles": "CCN(CC)c1ccc(C=O)cc1", "outcome": "inactive"}
{"smiles": "CC1CCCCC1", "outcome": "inactive"}
{"smiles": "O=C1c2ccccc2C(=O)c2c(Cl)cccc21", "outcome": "inactive"}
{"smiles": "C[C@]12CC[C@H]3C(=CCc4cc(O)ccc43)[C@@H]1CCC2=O", "AC50": "0.502 µM (active)"}
